Anthrax LF prot: anthrax lethal factor protease inhibition | inhibition, % at 10 µM | multiplex microsphere protease cleavage assay, LF | P15917 | 360,000 tested, 0.12% active
Target sequence (P15917 whole entry, looked up): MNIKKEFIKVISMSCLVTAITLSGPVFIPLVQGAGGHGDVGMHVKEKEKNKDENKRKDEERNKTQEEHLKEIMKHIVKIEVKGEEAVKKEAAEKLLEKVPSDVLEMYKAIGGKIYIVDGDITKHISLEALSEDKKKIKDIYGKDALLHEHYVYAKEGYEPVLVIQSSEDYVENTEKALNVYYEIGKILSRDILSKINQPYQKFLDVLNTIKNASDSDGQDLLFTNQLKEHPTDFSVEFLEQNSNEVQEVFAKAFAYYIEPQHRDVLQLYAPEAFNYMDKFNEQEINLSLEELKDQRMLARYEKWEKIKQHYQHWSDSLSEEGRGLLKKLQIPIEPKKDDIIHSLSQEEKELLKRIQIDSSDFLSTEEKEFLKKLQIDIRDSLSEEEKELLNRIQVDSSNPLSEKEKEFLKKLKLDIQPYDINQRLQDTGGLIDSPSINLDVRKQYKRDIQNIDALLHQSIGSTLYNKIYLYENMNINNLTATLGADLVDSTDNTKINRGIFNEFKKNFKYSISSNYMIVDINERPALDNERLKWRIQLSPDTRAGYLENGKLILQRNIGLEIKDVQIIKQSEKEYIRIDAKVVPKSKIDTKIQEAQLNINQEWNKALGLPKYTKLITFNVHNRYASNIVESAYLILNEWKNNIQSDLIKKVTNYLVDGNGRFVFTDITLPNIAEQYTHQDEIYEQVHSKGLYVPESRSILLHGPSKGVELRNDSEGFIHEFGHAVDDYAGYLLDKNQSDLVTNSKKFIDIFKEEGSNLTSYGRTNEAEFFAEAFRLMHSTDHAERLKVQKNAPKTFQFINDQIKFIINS
Autofluor counter: flagged as autofluorescent in microsphere protease counterscreen | compound autofluorescence counterscreen, microsphere flow cytometry; active compounds read high | fluorescence intensity (test concentration not listed) | 360,000 tested, 3.1% active; in the data active = fluorescence intensity above about 16000; inconclusive = no clear call, values can overlap the other calls
BJeLR viability: BJeLR cell viability loss; BJeLR (HRASV12) viability, CellTiter-Glo ATP luminescence, 48 h; inhibition, % (no concentration beside the values); 300,000 tested, 0.17% active; AID 1554; in the data active = inhibition above about 50%; inconclusive = no clear call, values can overlap the other calls
BoNT A protease: inhibitors of Botulinum neurotoxin A light chain protease. 360,000 tested, 0.17% active. inhibition, % at 10 µM. multiplex microsphere protease substrate cleavage, flow cytometry
BoNT F protease: BoNT F light chain protease inhibition. Multiplex microsphere protease cleavage assay, flow cytometry. inhibition, % at 10 µM. 360,000 tested, 0.22% active; in the data active = inhibition above about 35%, passing the limit was not always enough; inconclusive = no clear call, values can overlap the other calls
Numbers stand for hits; i = inactive; ? = inconclusive; nt = no result given. The list is not random: actives were taken first. Their share in the collection is about 3.5%. Cut-off read from the data, not from the text of the source, unless noted: active = inhibition above about 30%; inconclusive = no clear call, values can overlap the other calls; inactive = below that.

SMILES	Anthrax LF prot	Autofluor counter	BJeLR viability	BoNT A protease	BoNT F protease
CCCCC(=O)Nc1sc2c(c1C(=O)OCC)CCC(C=O)=C2Cl	i	21678	i	?	i
CCOc1ccccc1-n1c(COc2ccc(C)cc2)nnc1SCC(N)=O	i	22748	i	i	i
COc1ccc(/C(N)=N/OC(=O)/C=C/c2ccccc2)cc1	i	i	i	i	62
CC1CCC2(CC1)NC(=O)N(CC(=O)N1CCOCC1)C2=O (stereo unspecified)	i	i	nt	i	i
CCOC(=O)CN1C(=O)C(CC)Oc2ccccc21 (stereo unspecified)	i	24132	i	i	i
COC(=O)c1sc(N)c(C(=O)OC)c1COC(=O)C1CC(=O)N(Cc2ccco2)C1 (stereo unspecified)	i	21636	i	i	i
O=c1c(Cl)c(NCCCO)cnn1-c1nc2ccccc2[nH]1	i	i	i	i	i
COc1ccc2cc(C(=O)N/N=C/c3sc4ccccc4c3O)ccc2c1	i	i	i	34	i
COc1ccc(Nc2nc(NCCO)nc(N3CCCC3)n2)cc1	i	i	i	i	i
O=C(CSc1nc2ccccc2c(=O)n1-c1ccccc1)c1c[nH]c2ccccc12	i	i	i	i	i
CCOC(=O)CNC(=O)CSc1nc2sc(C)c(C)c2c(=O)n1C	i	23793	i	i	i
CCN=C1S/C(=C/c2ccc(-c3ccc(F)cc3)o2)C(=O)N1CC	i	i	i	i	i
CCCCn1c(SCC(=O)Nc2ccc(NC(C)=O)cc2)nc2ccccc2c1=O	i	i	i	i	i
Cc1ccccc1-c1nc(CS(=O)(=O)CC(=O)NCCCN2CCCC2)c(C)o1	i	i	i	i	i
O=C1CN(C(=O)COC(=O)Cc2ccsc2)c2ccccc2N1	i	23072	i	?	i
COc1ccc(N(CC(=O)Nc2ccc(OC)c(Cl)c2)S(=O)(=O)c2c(C)noc2C)cc1	i	20070	i	i	i
CCCS(=O)(=O)NC(=O)C1(C)CCN(C(=O)c2ccc(C#N)cc2)C1 (stereo unspecified)	i	i	nt	i	i
CCC(C)(C)n1nnnc1C(c1cc2ccc(OC)cc2[nH]c1=O)N1CCc2ccccc21 (stereo unspecified)	i	17938	i	?	i
Cc1cc(C)cc(N(C(=O)Cc2cccs2)C(C(=O)NC2CCCCC2)c2ccccn2)c1 (stereo unspecified)	i	23274	i	?	i
COc1cc(OC)cc(C(=O)N[C@H](C(=O)OCC(=O)Nc2cccnc2Cl)C(C)C)c1	i	?	nt	i	i
CCOCCCNC(=O)c1[nH]c(C)c(C(C)=O)c1C	i	i	i	i	i
O=[N+]([O-])c1cccc(-c2ncc3ccccn23)c1	i	i	i	i	i
COc1ccc(N(CC(=O)N/N=C/c2ccco2)S(=O)(=O)c2ccccc2)cc1Cl	i	i	i	i	i
Cc1cccc(CN2CCC(C(=O)Nc3ccc(-n4nc(C)cc4C)cc3)CC2)n1	i	i	i	i	i
CCOC(=O)c1ccc(-c2ccc(/C=C(\C#N)C(=O)NCC3CCCO3)o2)cc1 (stereo unspecified)	i	22009	i	i	i
SMILES	Anthrax LF prot	Autofluor counter	BJeLR viability	BoNT A protease	BoNT F protease
CCC(=O)N1c2ccccc2NC2=C(C(=O)CCC2)C1c1ccccc1 (stereo unspecified)	i	i	i	i	i
COc1ccc(CNc2nc3nc(C)cc(C)n3n2)cc1	i	23427	i	i	i
O=C(NCc1cccc(C(F)(F)F)c1)C1CCCN(c2ncccn2)C1 (stereo unspecified)	i	22625	i	?	i
CCOc1cc(OCC)c(C(C)=O)cc1OCC	i	i	nt	i	i
CC(C)NC(=O)c1ccc2c(c1)N(CC(=O)N1CCCC1)C(=O)C(C)(C)O2	i	i	i	i	?
COc1ccc(-c2cc3nc4n(c(=O)c3s2)CCC4)cc1	i	23433	i	?	i
O=C(O)CC(C(=O)NC1CCCCC1)C1CCCO1 (stereo unspecified)	i	22137	i	i	i
O=S(=O)(/C=C/c1ccccc1)Oc1ccccc1	i	21677	i	i	i
c1ccc2nc3c(nc2c1)c1ccccc1n3CCN1CCOCC1	i	i	i	i	i
Nc1c(Cl)cc(N=Nc2ccccc2)cc1Cl	i	i	nt	i	i
Cc1ccccc1-n1nc(C)c2cc(C(=O)N3CCOCC3)sc21	i	23082	i	?	i
Cc1ccc(NC(=O)c2cc(C)on2)cc1	i	20978	i	i	i
O=C(CCl)N=c1sccn1Cc1ccccc1Cl	i	i	110	i	i
COc1cccc(C(=O)NCc2ccco2)c1OC	i	i	i	i	i
CCn1c(=O)c(C(=O)CN2CCCc3ccccc32)c(N)n(Cc2ccccc2)c1=O	i	32189	i	?	i
O=C(Nc1nc2c(s1)CCCC2)C1CCCN1C(=O)c1cccs1 (stereo unspecified)	i	16410	i	i	i
CC(C)(C)NC(=O)CSc1nnc(Cc2ccc3c(c2)OCO3)n1C1CCCCC1	i	20511	i	i	i
Cc1ccc(C2(C(F)(F)F)NC(=O)N3CCN=C3S2)cc1 (stereo unspecified)	i	21208	i	?	i
Cc1ccc(O)c(-c2cc(C(=O)NCc3ccc4c(c3)OCO4)[nH]n2)c1	i	i	i	i	i
CCOC(=O)C1=C(CSc2nc(-c3ccccc3)ccc2C#N)OC(N)=C(C#N)C1c1ccc(OC)cc1 (stereo unspecified)	i	i	i	i	i
Cc1ccc(O)c(CNc2nc3ccccc3n2C(C)C)c1	i	i	i	i	38
COc1ccccc1NS(=O)(=O)c1ccc(C(=O)NCCCN2CCCC2=O)cc1	i	i	nt	i	i
O=c1n(Cc2ccccc2)c(O)c2n1Cc1ccccc1N=C2c1ccccc1	i	i	nt	i	i
O=C(NCC(c1ccco1)N1CCCC1)c1cccc(NS(=O)(=O)c2ccccc2)c1 (stereo unspecified)	i	16491	i	i	i
COc1ccc(CNC(=O)CCS(=O)(=O)c2ccc3nc(C)sc3c2)cc1	i	i	nt	i	i
SMILES	Anthrax LF prot	Autofluor counter	BJeLR viability	BoNT A protease	BoNT F protease
COc1ccc(CN2CCNC(=O)C2CC(=O)N(C)CCC2CCOCC2)c(OC)c1 (stereo unspecified)	i	i	i	i	i
O=C(Cn1c(=O)oc2ccccc21)N(Cc1ccccc1)C1CCS(=O)(=O)C1 (stereo unspecified)	i	i	i	i	?
COC(=O)c1nn(-c2ccccc2)c(=O)cc1O	i	i	i	i	i
CCCCCc1ccc(-c2ccc(=O)[nH]n2)cc1	i	i	i	i	i
CSc1nc(N2CCOCC2)c2ccccc2n1	i	23367	nt	i	i
CC(=O)NC(C)(c1ccccc1)c1nc(-c2csc3ccccc23)cs1 (stereo unspecified)	i	i	nt	i	i
CCOC(=O)c1nc(C)n(-c2ccc(Cl)cc2)n1	i	i	i	i	i
O=C(O)CSC1CC(=O)N(c2ccc(Br)cc2)C1=O (stereo unspecified)	i	i	i	i	i
O=C(Cn1nc(C(F)(F)F)c2c1CCC2)Nc1ccccc1C(F)(F)F	i	i	i	i	i
